Bioassay records deposited in PubChem by National Center for Advancing Translational Sciences (NCATS).
Sm TGR block = blocks Schistosoma mansoni thioredoxin glutathione reductase. purified TGR, DTNB reduction, TNB absorbance 405 nm. Potency, µM (doses to about 114 µM), without a hit: top-dose activity change, negative = inhibition, actives largely listed as inhibitors. actives 3% (n = 360,000). AID 485364; also: % is scaled to controls: 0 for no effect and ±100 for the full control effect; nearly all actives have a fitted effect of over 60% in size
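First, TGR (20 nM dispensed) and NADPH were mixed with compound. Second, a 15 min room-temperature incubation followed. Third, further NADPH and then DTNB were added to start the reaction. Finally, TNB absorbance was monitored kinetically.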
SARS PLP yeast = SARS-CoV PLP inhibition in yeast | S. cerevisiae expressing SARS-CoV PLpro, growth rescue | Potency, µM (series often up to 32.9 µM), for inactives: at the top dose activity, positive = growth rescue, usual class: activators | actives 0.19% (n = 330,000); calls by dose curve; also: 0% is about no effect; nearly all actives have a fitted effect of over 55% in size
Pf growth 96h = P. falciparum growth inhibition at 96 hours; P. falciparum luciferase reporter growth, 96 h; Potency, µM (doses to about 28.7 µM), without a hit: top-dose activity change, negative = inhibition, usual class: inhibitors; actives 6.9% (n = 320,000); AID 504834; also: % is scaled to controls: 0 for no effect and ±100 for the full control effect
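Parasite growth measured via integrated firefly luciferase reporter in P. falciparum. Infected erythrocytes at 2% hematocrit, 0.05% parasitemia final were treated 96 hours at 37 C under 5% CO2, and luminescence was read.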
Pf growth 48h = inhibits P. falciparum growth in the first generation, 48 h. Potency, µM (doses to about 28.7 µM), without a hit: at the top dose activity change, negative = inhibition, usual class: inhibitors. P. falciparum luciferase growth in erythrocytes, 48 h. actives 5.9% (n = 310,000). AID 504832; also: % is scaled to controls: 0 for no effect and ±100 for the full control effect
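Luciferase-expressing P. falciparum in infected erythrocytes (2% hematocrit, 0.1% parasitemia final) in RPMI 1640/0.5% Albumax were exposed to compound for 48 hours at 37 C, 5% CO2; growth read as luminescence.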
Active calls of the source: *; [ ] = dose if it differs, or a comment. Sampled rows, rich in hits. Any-hit rate of the full collection: about 12%. Unless noted, calls follow the shape of the dose curve; as a rule, active = well fitted curve in the direction sought with a large enough effect; inconclusive = small, poorly fitted or top-dose-only effect, or another doubt; inactive = no such curve, though single readings can be large; an effect the other way counts as inactive or inconclusive. Potency is read from the fitted curve at half-maximal effect.

Screening O=C(CSc1nnnn1-c1cccc(Cl)c1)Nc1ccc2c(c1)CCC2 returned Sm TGR block -4%, SARS PLP yeast 11%, Pf growth 96h 1.9µM* and Pf growth 48h 4%.
For CSc1ccccc1OCc1cc(C(=O)N(C)Cc2ccc(C)o2)no1 the results were Sm TGR block 7.9µM*, SARS PLP yeast -10%, Pf growth 96h inconclusive and Pf growth 48h -6%.
COc1ccc(N(C)S(=O)(=O)c2c(C)[nH]c(=O)[nH]c2=O)c(OC)c1 was read as Sm TGR block inconclusive, SARS PLP yeast 6%, Pf growth 96h 6.6µM* and Pf growth 48h 0%.
C/C=C\C=C/C(=O)Nc1cccc(C2=NOC3(C2)C[C@@H](C(N)=O)N(C(=O)c2ccc(Cl)cc2)C3)c1 (stereo partly specified) was read as Sm TGR block 3.2µM*, SARS PLP yeast 0%, Pf growth 96h inconclusive and Pf growth 48h inconclusive.
Screening CC(=C\c1ccccc1)/C=C1/SC(=S)N(CCCC(=O)O)C1=O returned Sm TGR block -19%, SARS PLP yeast 1%, Pf growth 96h inconclusive and Pf growth 48h 8.3µM*.
Screening Cc1ccc(C2=NC(c3ccc(F)cc3)=Nc3ccc(C)cc3N2)cc1 returned Sm TGR block -3%.
Screening Cc1ccc(S(=O)(=O)N2Cc3ccccc3CC2C(=O)Nn2cnnc2)cc1 (stereo unspecified) returned Sm TGR block 0%[11.4 µM], SARS PLP yeast -3% and Pf growth 96h 1%.
For COc1ccc(Nc2ncnc3onc(-c4ccc(Cl)cc4)c23)cc1Cl the results were Sm TGR block 10%.
`CC1=NNC(=O)/C1=C\c1cn(-c2ccccc2)nc1-c1cccs1` gave Sm TGR block 2%, SARS PLP yeast -67%, Pf growth 96h 8.3µM* and Pf growth 48h inconclusive.
`O=C(CN1CCN(c2ccccc2O)CC1)Nc1ccc2c(c1)OCCCO2` gave Sm TGR block -20%, SARS PLP yeast -2%, Pf growth 96h 15% and Pf growth 48h 13µM*.
Cc1c(Cl)ccc2c(C(=O)Nc3cc(C(C)(C)C)on3)cc(-c3ccccn3)nc12 was read as Sm TGR block -14%, SARS PLP yeast -7%, Pf growth 96h 2.1µM* and Pf growth 48h 0%.
For CCN(CC)CCNC(=O)c1cn(CC)c2cc(N3CCN(C(=O)c4ccco4)CC3)c(F)cc2c1=O the results were Sm TGR block -3%, SARS PLP yeast 0%, Pf growth 96h -24% and Pf growth 48h -18%.
For CCOc1ccc(S(=O)(=O)N2CCC(C(=O)NCc3ccco3)CC2)cc1 the results were Sm TGR block -25%, SARS PLP yeast -1%, Pf growth 96h 56% and Pf growth 48h 9.3µM*.
Screening CC(=O)Nc1ccc(NC(=O)c2ccc(S(=O)(=O)N(C)c3ccccc3)cc2)cc1 returned Sm TGR block 1%, SARS PLP yeast 0%, Pf growth 96h inconclusive and Pf growth 48h 13µM*.
For C[C@H](NCc1c[nH]c2ccccc12)c1ccccc1 the results were Sm TGR block -9%, SARS PLP yeast 7%, Pf growth 96h -19% and Pf growth 48h -10%.
For COc1ccc(CCNC(=O)c2ccc3c(c2)CCN3S(=O)(=O)c2ccccc2)cc1 the results were Sm TGR block 4%.
For C#CC(=O)N(c1ccc(OC)c(OC)c1)C(C(=O)NC1CCCC1)c1cccs1 (stereo unspecified) the results were Sm TGR block 5.6µM*, SARS PLP yeast -1%, Pf growth 96h -9% and Pf growth 48h -12%.
For CCCc1nc2sc3ccccc3c(=O)c2c(=O)n1Cc1ccc(OC)cc1 the results were Sm TGR block -13%, SARS PLP yeast 0%, Pf growth 96h 10µM* and Pf growth 48h inconclusive.
Screening CCCOc1ccc([C@@H]2C3CN(C(=O)OCC)CC=C3C(C#N)=C(N)C2(C#N)C#N)cc1OC (stereo partly specified) returned Sm TGR block inconclusive, SARS PLP yeast -5% and Pf growth 48h 5.9µM*.
Screening CN(Cc1ccc(Cl)c(Cl)c1)C(=O)CN1C(=O)NC2(CCCC2)C1=O returned Sm TGR block 0%, SARS PLP yeast -2%, Pf growth 96h 15% and Pf growth 48h inconclusive.
`CCC(C)NC(=O)CSc1nc2cc3c(cc2c(=O)n1Cc1ccc(C(=O)NCCc2ccc(OC)c(OC)c2)cc1)OCO3` (stereo unspecified) gave Sm TGR block -3%.
Screening CN(C(=O)C1CCN(S(=O)(=O)c2cccs2)CC1)C1CCCCC1 returned Sm TGR block -25%, SARS PLP yeast -2%, Pf growth 96h 1.7µM* and Pf growth 48h -16%.
Screening Cc1ccc(C(=O)N(C)CC(=O)Nc2ccc(Cl)c(C(F)(F)F)c2)cc1S(=O)(=O)N1CCCCC1 returned Sm TGR block 1%, SARS PLP yeast 0%, Pf growth 96h inconclusive and Pf growth 48h 9.3µM*.
Cc1ccc(-n2nc(C)c3c(=O)[nH]c(C(F)(F)F)nc32)cc1 was read as Sm TGR block 0%, SARS PLP yeast 13%, Pf growth 96h inconclusive and Pf growth 48h -5%.
For Cc1ccc(S(=O)(=O)NC(C)C(=O)Nc2ccc3c(c2)OCO3)cc1 (stereo unspecified) the results were Sm TGR block -1%, SARS PLP yeast 1%, Pf growth 96h 27% and Pf growth 48h inconclusive.
`NCCCC[C@@H](C(=O)NCCCCCCCCCCC(=O)N1CCNCC1)n1cc(CCCC(=O)O)nn1` gave Sm TGR block -24%, SARS PLP yeast -11%, Pf growth 96h 61% and Pf growth 48h -7%.
O=C(C1CCC(Cn2c(=S)[nH]c3ccccc3c2=O)CC1)N1CCOCC1 (stereo unspecified) was read as Sm TGR block 12%, SARS PLP yeast -6%, Pf growth 96h 23% and Pf growth 48h -5%.
Screening Cc1cc2c(cc1C)C(c1ccccc1OC(C)C)CC(=O)N2 (stereo unspecified) returned Sm TGR block -3%, SARS PLP yeast -4%, Pf growth 96h inconclusive and Pf growth 48h inconclusive.
Screening COc1ccccc1N1CCN(C(c2ccc(Cl)cc2)c2nnnn2C(C)(C)C)CC1 (stereo unspecified) returned Sm TGR block 12%, SARS PLP yeast -1%, Pf growth 96h inconclusive and Pf growth 48h 6.6µM*.
Screening CC(Sc1nc(-c2ccccc2)cc(C(F)(F)F)n1)C(=O)NCc1ccco1 (stereo unspecified) returned Sm TGR block inconclusive, SARS PLP yeast -2% and Pf growth 48h inconclusive.
For CCOC(=O)C(CS)NCCN[C@@H](CS)C(=O)OCC (stereo partly specified) the results were Pf growth 96h -17% and Pf growth 48h -13%.
Screening Cc1ccc(C)c(N2CCN(S(=O)(=O)c3ccc4c(c3)n(C)c(=O)c(=O)n4C)CC2)c1 returned Sm TGR block -3%.
For O=C(CN(c1ccccc1)S(=O)(=O)c1ccc(F)cc1)NC1CCS(=O)(=O)C1 (stereo unspecified) the results were Sm TGR block -2%, SARS PLP yeast 0%, Pf growth 96h 46% and Pf growth 48h 31%.
COc1ccc(S(=O)(=O)NCCN2CCOCC2)cc1Br was read as Sm TGR block 0%, SARS PLP yeast 17%, Pf growth 96h 10µM* and Pf growth 48h 1%.
